Screening data: PubChem BioAssay, Emory University Molecular Libraries Screening Center
14-3-3 PPI: 14-3-3 gamma protein interaction modulation; hit rate 0.19% among 160,000; FP, 14-3-3gamma / TMR-pS259-Raf peptide binding; inhibition, % at 40 µM; P61981; in the data active = inhibition above about 30%;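 also: 0% = protein plus tracer without compound and 100% = blank with tracer alone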
Target sequence (P61981 whole entry, looked up): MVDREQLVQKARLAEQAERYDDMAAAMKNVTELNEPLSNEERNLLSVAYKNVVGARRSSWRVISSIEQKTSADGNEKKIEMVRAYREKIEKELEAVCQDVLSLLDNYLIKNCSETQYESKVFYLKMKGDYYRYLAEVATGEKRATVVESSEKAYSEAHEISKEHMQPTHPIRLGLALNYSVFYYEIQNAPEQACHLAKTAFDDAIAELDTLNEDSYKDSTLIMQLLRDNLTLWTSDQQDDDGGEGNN
* hit, by the source's call. Many of the other results were omitted from the sample, so hits are more common in it than they were.

Results for Cc1c(C(=O)NCc2ccccn2)oc2ccc(S(=O)(=O)N3CCOCC3)cc12 ?
14-3-3 PPI: 128.7*

How did O=C(O)C1C2CCC(C2)C1C(=O)N1CCN(c2ccccc2F)CC1 (configuration not stated) do in these assays?
14-3-3 PPI: 43.5*

What do the screens show for `O=C1c2cccc3c([N+](=O)[O-])ccc(c23)C(=O)N1c1ccccc1`?
14-3-3 PPI: 4.2

What do the screens show for `Cc1cccc(NC(=O)c2ccccc2Br)c1C`?
14-3-3 PPI: 10.7

Results for CC(NC(=O)CCCCCn1c(=O)[nH]c2ccsc2c1=O)C12CC3CC(CC(C3)C1)C2 (configuration not stated) ?
14-3-3 PPI: -16.3

How did COc1ccc(N=Cc2cc(Br)ccc2O)c(OC)c1 do in these assays?
14-3-3 PPI: -50.4

What do the screens show for `Cc1cccc(C2Nc3ccccc3-c3nnc(SCc4ccccc4F)nc3O2)n1` (configuration not stated)?
14-3-3 PPI: 22.2

What do the screens show for `COC(=O)c1sc(NC(=O)c2cc3ccccc3c(=O)o2)c(C(=O)OC)c1C`?
14-3-3 PPI: -35.5

How did CCCc1ccc(O)c(N=Cc2cc(Br)cc(OCC)c2O)c1 do in these assays?
14-3-3 PPI: -133.8

What do the screens show for `CC(=O)N1CCC2(CC1)CC(=O)c1cc(OCC(=O)NCc3ccccn3)ccc1O2`?
14-3-3 PPI: 102.6*

How did O=C1c2ccc(N3Cc4ccccc4C3)cc2C(=O)N1c1ccccc1 do in these assays?
14-3-3 PPI: -10.1

Results for Cc1ccc(C(C)C)c(OCC(=O)Nc2ccc(C)c(C)c2)c1 ?
14-3-3 PPI: -11.4

What do the screens show for `COc1ccccc1-c1cc(C(=O)Nc2cccc(C(F)(F)F)c2)no1`?
14-3-3 PPI: -2.7

How did O=C(NCc1cccnc1)c1cc(S(=O)(=O)N2CCOCC2)ccc1F do in these assays?
14-3-3 PPI: 4.8

What do the screens show for `COC(=O)c1ccc2c(=O)n(-c3ccc(C)c(F)c3)c(=S)[nH]c2c1`?
14-3-3 PPI: 10.2

What do the screens show for `Cc1ccccc1NC(=O)CC1SC(=Nc2ccccc2)N(C(C)(C)C)C1=O` (configuration not stated)?
14-3-3 PPI: 2.4

How did O=C1c2ccccc2C(=O)c2c(NCCN3CCOCC3)cccc21 do in these assays?
14-3-3 PPI: -229.8

What do the screens show for `COc1ccccc1C(CC(=O)O)C1CCOC(C)(C)C1` (configuration not stated)?
14-3-3 PPI: -2.6

How did COc1ccc(C(=O)Nc2cccnc2)cc1OC do in these assays?
14-3-3 PPI: 46.9*

Results for CCCCCCSc1nnc2c(n1)OC(C)Nc1ccccc1-2 (configuration not stated) ?
14-3-3 PPI: 44.0*

What do the screens show for `CCOC(=O)C(CC(=O)O)N1CCCCC1` (configuration not stated)?
14-3-3 PPI: 35.5*

Results for Cc1cc2cc(CCNC(=O)c3ccccc3C)c(=O)[nH]c2cc1C ?
14-3-3 PPI: 5.5

How did O=C(CN1C(=O)CSc2ccccc21)NCCCN1CCCCC1 do in these assays?
14-3-3 PPI: -1.1

How did Cc1ccccc1NC(=O)c1ccccc1C do in these assays?
14-3-3 PPI: -1.5

How did CCCSc1nnc2c(n1)OC(c1cccc(OCC)c1OC)Nc1ccccc1-2 (configuration not stated) do in these assays?
14-3-3 PPI: -72.0

What do the screens show for `Oc1ccc(-c2nc3ncccn3c2Nc2ccc(Cl)cc2)cc1`?
14-3-3 PPI: -8.3

What do the screens show for `CCOC(=O)c1ccc(NC(=O)CN2CCN(c3ccccc3)CC2)cc1`?
14-3-3 PPI: -5.3

Results for O=C(c1ccc2nc3cc(Cl)ccc3c(=O)n2c1)N1CCN(c2ccccc2)CC1 ?
14-3-3 PPI: -1.2

Results for O=C(c1cnccn1)N1CCN(c2ccccc2F)CC1 ?
14-3-3 PPI: -26.6

Results for CCN1CCCC1CNC(=O)c1cc(-c2ccc(Cl)s2)nc2ccccc12 (configuration not stated) ?
14-3-3 PPI: -26.5
